PubChem BioAssay (Tox21)
Values without a mark were called inactive. Calls of active or inactive are those of the source. Calls come from the whole dose curve; as a rule, active = well fitted curve in the direction sought with a large enough effect in the repeat runs; inconclusive = weak or mixed curves; inactive = flat fitted curve, though single readings scatter.

Test: qHTS assay to test for compound auto fluorescence at 460 nm (blue) in HEK293 cell free culture (AID 720681)
Details: cell-free medium, autofluorescence 405/460 nm (blue); series mostly up to 91.3 µM; fluorescence, % of fluorescent control: at the top concentration
Description: U.S. Tox21 Program National Center for Advancing Translational Sciences [NCATS] NIH Chemical Genomics Center [NCGC] U.S. Environmental Protection Agency [EPA] National Institutes of Environmental Health Sciences [NIEHS] National Toxicology Program [NTP] U.S. Food and Drug Administration [FDA] Tox21 Assay Overview: Compound auto fluorescence often interferes with screening of the compound library against various biological targets and signaling pathways. Some of these compounds may have fluorophoric properties. Such properties may interfere with the assay outputs resulting in false positives and/or negatives. To decrease such complications and ensure the compound activities are relevant in terms of biological response, the Tox21 10K compound library was screened for auto fluorescence. From the fluorophores used as reporter signals in our screening assays, the auto fluorescence equivalencies of compounds against three fluorophores have been evaluated: Triamterene, Fluorescein and Rose Bengal sodium for blue, green and red fluorescence, respectively. The fluorescence intensities were measured using Excitation/Emission wavelengths at 405/460nm, 485/535nm and 540/590nm for blue, green and red labels, respectively. This assay includes the blue fluorescence data.
Tox21 Assay Protocol Summary: 5 uL of culture medium (DMEM containing 10% FBS) per well was dispensed into black wall/clear bottom 1536-well plates using a Multidrop Combi Dispenser (ThermoFisher Scientific, Waltham, MA). After 23 nL compound or DMSO vehicle was transferred into assay plate by a pintool work station (Kalypsys, San Diego, CA), fluorescence intensities in the assay plates were measured by an Envision (PerkinElmer, Shelton, CT) plate reader using three labels for measuring blue, green and red fluorescence at […] 460, 535 and 590nm respectively.
% is set by controls: 0 for no effect and ±100 for the full control effect.

Point of comparison: `Oc1cccc(Nc2ccccc2)c1`, “fluorescence, % of fluorescent control” value 0.0533% [at 95.7 µM]. Against it:
- NCCNCCO — higher, 0.306% [at 95.7 µM]
- C=COCC(C)C — higher, 2.43% [at 95.7 µM]
- CC(C)C=O — lower, -0.0539% [at 95.7 µM]

Point of comparison: `CC1(C)S[C@@H]2[C@H](NC(=O)C(c3ccccc3)S(=O)(=O)O)C(=O)N2[C@H]1C(=O)O` (stereo not given in full), “fluorescence, % of fluorescent control” value -0.0013% [at 46 µM]. Against it:
- CC[N+](CC)(CCNC(=O)C(=O)NCC[N+](CC)(CC)Cc1ccccc1Cl)Cc1ccccc1Cl — higher, 0.0094% [at 46 µM]
- C[C@]1(Cn2ccnn2)[C@H](C(=O)O)N2C(=O)C[C@H]2S1(=O)=O — higher, 0.0916% [at 46 µM]
- COc1ncnc(NS(=O)(=O)c2ccc(N)cc2)c1OC — lower, -0.222% [at 46 µM]
- COc1ccccc1Oc1c(NS(=O)(=O)c2ccc(C(C)(C)C)cc2)nc(-c2ncccn2)nc1OCCO — lower, -0.015% [at 46 µM]
- CC[C@]1(O)C[C@H]2CN(CCc3c([nH]c4ccccc34)[C@@](C(=O)OC)(c3cc4c(cc3OC)N(C=O)[C@H]3[C@@](O)(C(=O)OC)[C@H](OC(C)=O)[C@]5(CC)C=CCN6CC[C@]43[C@@H]65)C2)C1 — higher, 0.0663% [at 46 µM]
- CC1(CN2CCC(n3c(=O)[nH]c4ccccc43)CC2)OCc2ccccc2-n2cccc21 (stereo not given) — higher, 0.167% [at 46 µM]
- CN(C)CCC=C1c2ccccc2C=Cc2ccccc21 — lower, -0.287% [at 46 µM]
- Cc1cc(=O)c2c(O)c3c(O)cc(=O)c4c3c3c(cc(O)c1c23)C(C)(C)C=4O — lower, -0.0288% [at 46 µM]
- C[C@@H](O)[C@H]1C(=O)N2C(C(=O)O)=C([C@H]3CCCO3)S[C@H]12 — higher, 0.707% [at 46 µM]
- Nc1cccc2c1CN(C1CCC(=O)NC1=O)C2=O (stereo not given) — lower, -0.0134% [at 46 µM]
- CCOC(=O)C1=C(C)NC(C)=C(C(=O)OC)C1c1cccc(Cl)c1Cl (stereo not given) — higher, 8.84% [at 46 µM]
- COc1cc(C(=O)NCCCCCC(=O)O)cc(OC)c1OC — lower, -0.0264% [at 46 µM]

Point of comparison: `CC(C)=CC(=O)C=C(C)C`, “fluorescence, % of fluorescent control” value -0.121%. Against it:
- c1ccc(C[n+]2cccc3ccccc32)cc1 — higher, 0.893%
- CC(C)(C)C(=O)C(=O)O — higher, -0.0638%
- Cc1ccc(C(C)(C)O)cc1 — higher, 0.941%
- O=[N+]([O-])c1ccc(Nc2ccc(Nc3ccccc3)c(S(=O)(=O)O)c2)c([N+](=O)[O-])c1 — lower, -0.799%
- Cc1cccc(O)c1N — higher, -0.0001%
- O=C=Nc1cccc(C(F)(F)F)c1 — higher, -0.0684%
- Cc1cc(C)c(N)cc1C — higher, 0.0833%
- O=C1Cc2ccccc2N1c1c(Cl)cccc1Cl — lower, -0.165%
- O=C1CCCCCCCCCCOCCCCO1 — higher, -0.0431%
- CC(=O)Nc1ccc(C)cc1C — higher, 0.0876%
- CC(=O)OCCN(CCOC(C)=O)c1ccc(N=Nc2ccc([N+](=O)[O-])cc2C#N)cc1 — higher, 0.157%
- O=C1NC(=O)c2cc([N+](=O)[O-])ccc21 — higher, 0.0467%
- CCC=CC#N — higher, 0.0749%
- O=C1c2ccccc2C(=O)C1c1nc2ccccc2c(Br)c1O — higher, 0.355%
- CC(=O)NC1(c2cccc(F)c2)CCN(CC[C@@]2(c3ccc(Cl)c(Cl)c3)CN(c3ccccc3)C(=O)CO2)CC1 — higher, 0.048%
- CC/C=C1/OC(=O)c2ccccc21 — higher, -0.0367%
- CCC(=O)C1CC(C(C)C)CC=C1C (stereo not given) — higher, -0.103%
- O=C1c2ccccc2C(=O)c2c(O)c(O)cc(O)c21 — lower, -0.395%
- COc1cc(C(=O)NC2CCN(C)CC2)ccc1Nc1ncc2c(n1)N(C1CCCC1)CC(F)(F)C(=O)N2C — higher, 0.0815%

With `C[C@]12CC[C@@H]3c4ccc(O)cc4CC[C@H]3[C@@H]1CC[C@@H]2OC(=O)CCC1CCCC1` the Potency was “inactive”.
In the case of `CC1CC(OC(=O)C(O)c2ccccc2)CC(C)(C)N1C` (stereo not given), the Potency is reported as “inactive”.

`CN(C(=O)CN(CCO)CC(=O)N(C)C(C)(C)Cc1ccccc1)C(C)(C)Cc1ccccc1` gave a fluorescence, % of fluorescent control of 0.0268% [at 18.6 µM].
